From PubChem BioAssay (NCATS)
Inconclusive results are not listed. A call without a number means that no potency is given here. Values without a mark were called inactive. The source made the active and inactive calls. Calls come from the whole dose curve; as a rule, active = well fitted cell-killing curve with a large enough effect; inconclusive = small, poorly fitted or top-dose-only effect, or effect the other way; inactive = flat fitted curve, though single readings scatter.

What follows are molecules tested on PA-1 (assay: Primary qHTS to identify gynecologic anti-cancer compounds using libraries of approved drugs and bioactive compounds (AID 1345084; note: nearly all actives have a fitted effect of over 55% in size)). Settings: Gynecologic cancer cell panel viability, ATPlite luminescence, 48 h; series mostly up to 57.5 µM.
How it was run: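 ATP-based viability (ATPlite), 1,000 cells/well, 16 h pre-incubation, 48 h compound at 37 C, 5% CO2, 15 min RT before read.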
Potency is the fitted concentration of half-maximal effect.

Row | Compound | Potency | activity change, negative = cytotoxicity
1 | CC(=O)O[C@H]1[C@@H](O)[C@H](O[C@H]2[C@@H]3C=CO[C@@H](O[C@H]4O[C@@H](CO)[C@H](O)[C@@H](O)[C@@H]4O)[C@@H]3[C@@]3(CO)O[C@@H]23)O[C@@H](C)[C@@H]1OC(=O)/C=C/c1ccccc1 | inactive | 
2 | COc1cc(OC)cc(C(=O)Nc2ccc(Cl)c(-c3nc4ccc(N(C)C)cc4[nH]3)c2)c1 | inactive | 
3 | CC(=O)OC1C(O)C2C(C)C3=CC(=O)OC3(O)CC2C2(C)CCCC(C)(CO)C12 (centres undefined) | inactive | 
4 | CC/C=C\CCO[C@@H]1O[C@H](CO[C@@H]2OC[C@H](O)[C@H](O)[C@H]2O)[C@@H](O)[C@H](O)[C@H]1O | inactive | 
5 | O=C(O)/C=C/c1ccc(-c2ccc(O)c(C34CC5CC(CC(C5)C3)C4)c2)cc1 | 2.24 µM (active) | 
6 | O=C(CO)[C@@H](O)[C@H](O[C@@H]1O[C@H](CO)[C@H](O)[C@H](O)[C@H]1O)[C@H](O)CO | inactive | 
7 | C=C1[C@H](OC(C)=O)[C@H]2[C@@H](OC(C)=O)[C@](C)(OC(C)=O)C[C@]2(OC(C)=O)C(=O)[C@H](C)/C=C/C(C)(C)C(=O)[C@H](OC(=O)C(C)CC)[C@H]1OC(C)=O (some centres undefined) | inactive | 
8 | COC(=O)CC(O)CC(O)/C=C/c1c(C)ccc2c1C(O)CC(C)C2 (centres undefined) | inactive | 
9 | C=C[C@]1(C)C=C2CCC3C(C)(CCC[C@@]3(C)C(=O)O)C2CC1 (some centres undefined) | inactive | 
10 | C=CC/C=C\C/C=C\CCCCCCCc1cccc(O)c1C(=O)O | inactive | 
11 | CC(=O)OC1C(OC(=O)c2ccccc2)C2C(C)(C)CC(=O)CC2(C)C23CCC(C)(C2)C(O)CC13 (centres undefined) | inactive | 
12 | Cc1cc(Nc2ccc(NC(=O)c3ccc(Nc4ccnc5ccccc45)cc3)cc2)nc(N)n1 | 20 µM (active) | 
13 | CC(=O)OC1C[C@]2(C)C(O)CC(C)=C[C@H](OC(=O)c3ccc(O)cc3)C2[C@]1(O)C(C)C (some centres undefined) | inactive | 
14 | C=C(CO)C12OC1C1(C)C(=CC2=O)C(O)C(O)CC1C (centres undefined) | inactive | 
15 | COC1CC(O[C@H]2CC[C@@]3(C)C(CCC4C3[C@H](OC(C)=O)[C@@H](OC(=O)/C=C/c3ccccc3)[C@]3(C)C(C(C)=O)CC[C@]43O)C2)OC(C)C1OC1CC(OC)C(OC2CC(OC)C(OC3OC(C)C(OC4OC(CO)C(O)C(O)C4O)C(OC)C3O)C(C)O2)C(C)O1 (some centres undefined) |  | -4.15% [at 6.55 µM]
16 | CC1(C)CC[C@]2(C(=O)O)[C@H](O)C[C@]3(C)C(=CCC4[C@@]5(C)CC[C@H](O[C@@H]6O[C@H](CO[C@@H]7OC[C@H](O)[C@H](O)[C@H]7O[C@@H]7OC[C@@H](O)[C@H](O)[C@H]7O)[C@@H](O)[C@H](O)[C@H]6O[C@@H]6O[C@H](CO)[C@@H](O)[C@H](O)[C@H]6O)C(C)(C)C5CC[C@]43C)[C@@H]2C1 (some centres undefined) |  | -2.35% [at 11.6 µM]
17 | C/C=C1\[C@H](OC2OC(COC3OC(CO)C(O)C(O)C3O)C(O)C(O)C2O)OC=C(C(=O)OC)[C@H]1CC(=O)OCCc1ccc(O)cc1 (some centres undefined) | inactive | 
18 | CC1(C)CC[C@]2(C(=O)OC3OC(CO)C(O)C(O)C3O)CC[C@]3(C)C(=CCC4[C@@]5(C)CC[C@H](OC6OC(C(=O)O)C(O)C(OC7OC(CO)C(O)C(O)C7O)C6O)C(C)(C)C5CC[C@]43C)C2C1 (some centres undefined) |  | 4.28% [at 11.6 µM]
19 | CC1(C)CC[C@]2(C(=O)O[C@@H]3O[C@H](CO)[C@@H](O)[C@H](O)[C@H]3O)CC[C@]3(C)C(=CCC4[C@@]5(C)CC[C@H](O[C@@H]6O[C@H](C(=O)O)[C@@H](O)[C@H](O)[C@H]6O)C(C)(C)C5CC[C@]43C)C2C1 (some centres undefined) |  | 9.38% [at 11.6 µM]
20 | CN(C)CCn1cc(S(=O)(=O)c2cccc(F)c2)c2cccnc21 | inactive | 

Row | Compound | Potency | activity change, negative = cytotoxicity
21 | CC1=C(C(=O)O)/C(=C\CO[C@@H]2O[C@H](CO)[C@@H](O)[C@H](O)[C@H]2O)C(OC(=O)/C=C/c2ccc(O)cc2)C1 (some centres undefined) | inactive | 
22 | C[C@H](NC(c1cccc(C[P+](=O)O)c1)[C@H](C)O)c1ccc(Cl)c(Cl)c1 (some centres undefined) | inactive | 
23 | C=C[C@H]1[C@H](O[C@@H]2O[C@H](CO)[C@@H](O)[C@H](O)[C@H]2O)OC=C(C(=O)OC)[C@H]1C[C@@H]1c2cc(O)c(O)cc2CCN1C(C)=O | inactive | 
24 | C=CC(C)(C)c1[nH]c2ccccc2c1C[C@@H]1NC(=O)[C@H](Cc2c[nH]c3ccccc23)NC1=O | inactive | 
25 | C=C1C(=O)O[C@@H]2/C=C(\C)C(=O)/C=C/[C@](C)(O)C[C@@H](OC(=O)C(C)C)[C@@H]12 | 4.47 µM (active) | 
26 | O=C(Nc1ccc(-c2ccncc2)cc1)N[C@H](CO)c1ccccc1 | inactive | 
27 | CC[C@@](C)(Nc1ccnc(-c2c[nH]c3ncccc23)n1)C(=O)NCC(F)(F)F | inactive | 
28 | COC(=O)CCC(=O)OC[C@]1(C)CCC[C@@]2(C)C3CC[C@]4(C)C=CC3(CCC12)C4 (some centres undefined) | inactive | 
29 | C=C1CCC2C(C)(C)C(O)CCC2(C)C1CCC(C)CCO (centres undefined) | inactive | 
30 | C[C@@H]1O[C@@H](O[C@H]2[C@H](O)[C@@H](C(=O)O)O[C@@H](O[C@H]3CC[C@@]4(C)C(CC[C@]5(C)C4CC=C4C6CC(C)(C)CC[C@]6(C(=O)O)CC[C@]45C)C3(C)C)[C@@H]2O[C@@H]2OC[C@@H](O)[C@H](O)[C@H]2O)[C@H](O)[C@H](O)[C@H]1O (some centres undefined) |  | 4.01% [at 11.6 µM]
31 | O=C(O)CC(=O)OC[C@H]1O[C@@H](Oc2ccc3c(c2)OC[C@H]2c4cc5c(cc4O[C@@H]32)OCO5)[C@H](O)[C@@H](O)[C@@H]1O | inactive | 
32 | C[C@@H]1O[C@@H](O[C@H]2[C@H](O)[C@@H](O[C@@H]3O[C@H](CO)[C@@H](O)[C@H](O[C@@H]4O[C@H](CO)[C@@H](O)[C@H](O)[C@H]4O)[C@H]3O)[C@H](O[C@H]3CC[C@@]4(C)C(=CC[C@@H]5C4CC[C@@]4(C)C5C[C@@H]5OC6(CC[C@@](C)(CO[C@@H]7O[C@H](CO)[C@@H](O)[C@H](O)[C@H]7O)O6)[C@@H](C)[C@@H]54)C3)O[C@@H]2CO)[C@H](O)[C@H](O)[C@H]1OC1OC(CO)C(O)C(O)C1O (some centres undefined) |  | 10.2% [at 6.55 µM]
33 | C[C@@H]1[C@H]2[C@H](O[C@@H]3O[C@H](CO)[C@@H](O)[C@H](O)[C@H]3O)OC=C(C(=O)O)[C@H]2C[C@@H]1O | inactive | 
34 | CC(C)(F)C[C@@H](N[C@@H](c1ccc(-c2ccc(S(C)(=O)=O)cc2)cc1)C(F)(F)F)C(=O)NC1(C#N)CC1 | inactive | 
35 | CC1=CC2/C=C(\C)CC[C@@H](O)[C@@H](O)[C@@H]3O[C@@H]3C(=O)[C@]23C(=O)N[C@@H](CC(C)C)[C@@H]3[C@@H]1C (some centres undefined) | inactive | 
36 | Cc1ccc(-c2c(C(=O)CF)n(CCCO)c3ncnc(N)c23)cc1 | inactive | 
37 | C=C1C(O)C[C@@H]2C(C(=O)O)=CO[C@@H](O[C@@H]3O[C@H](CO)[C@@H](O)[C@H](O)[C@H]3OC(=O)c3ccc(O)cc3)[C@H]12 (some centres undefined) | inactive | 
38 | Cc1ccc(F)cc1C(=O)Nc1ccc(C(=O)N2Cc3cccn3Cc3ccccc32)c(Cl)c1 | inactive | 
39 | O=C(CCc1ccccc1)N1CCC(O)(Cn2cnc3cc(Cl)ccc3c2=O)CC1 | inactive | 
